Screening data: PubChem BioAssay, National Center for Advancing Translational Sciences (NCATS)
BRCA1 expr up: increases BRCA1 expression; MCF7-BRCA1-FFLuc reporter, luminescence, 48 h; response scale: scaled: vehicle 0%, 10 µM genistein 100%; Potency, µM (titrated, usually from 46.1 µM), for inactives: at the highest dose activation, most hits filed as activators; 380,000 tested, 1.1% active; AID 624202; note: potency is the fitted concentration of half-maximal effect; nearly all actives have a fitted effect of over 80% in size
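Activators of BRCA1 expression were detected as increased firefly luciferase luminescence in engineered MCF7 cells after 48 h compound incubation. Signals were scaled to genistein 10 microM as full activation.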
ELG1 DNA repair: ELG1-dependent DNA repair inhibition | Potency, µM (top dose mostly 46.1 µM), for the others: top-dose activity change, negative = inhibition, hits mostly inhibitors | AID 504467 | 330,000 tested, 2.3% active | HEK293T ELG1-luciferase reporter, luminescence, 16 h; DNA damage induced by 5-fluorouridine; note: potency is the fitted concentration of half-maximal effect; % is set by controls: 0 for no effect and ±100 for the full control effect; nearly all actives have a fitted effect of over 55% in size
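In this reporter screen, reduction of luminescence relative to DMSO vehicle indicated activity. Compounds and 5-fluorouridine were added together to 2,000 cells per well, incubated for 16 hr at 37 °C, then developed with ONE-Glo.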
IL-2 act: activates IL-2 in a cell-based reporter assay; activation, % (series mostly up to about 46 µM); IL-2 activation reporter assay, cell-based qHTS; stimulated with anti-CD3/CD4/CD28 beads; in transgenic mouse T cells; 360,000 tested, 0.065% active; AID 652025; in the data active = activation above about 50%; inconclusive = mostly about 30% to 49%; note: 0% is about no effect
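Unstimulated transgenic mouse T cells, 750 per well, received compound and, after 60 minutes, anti-CD3/anti-CD4 bead plus anti-CD28 stimulation. EGFP and DsRed were quantified after 18 hours.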
Nrf2 ARE act: Nrf2 pathway activation; AREc32 ARE-luciferase reporter (MCF7-derived line), luminescence, 24 h; 410,000 tested, 0.31% active; AID 624171; Potency, µM (top dose mostly 46.1 µM), without a hit: top-dose activation, hits mostly activators; note: potency is the fitted concentration of half-maximal effect; % of control where 0% means no effect; nearly all actives have a fitted effect of over 65% in size
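ARE activation measured as luciferase luminescence (Steady-Glo, 30 min RT) in AREc32_Fluc cells after 24 hr compound exposure at 37 deg C, 5% CO2; cells seeded overnight at 1000/well in OPTI-MEM, 5% FBS.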
An asterisk follows results filed as active. Compounds with a hit are over-represented: about 3.1% of the library has one in this group of screens. Unless noted, calls come from the whole dose curve; as a rule, active = well fitted curve in the direction sought with a large enough effect; inconclusive = small, poorly fitted or top-dose-only effect, or another doubt; inactive = no such curve, though single readings can be large; an effect the other way counts as inactive or inconclusive.

`N#C/C(=C\c1ccc(-c2cccc([N+](=O)[O-])c2)o1)c1nnc(N2CCOCC2)n1-c1ccccc1` gave ELG1 DNA repair 5.8µM*.
`CC(=O)Nc1ccc(-c2nnc3n(Cc4ccc(C)cc4)c(=O)c4ccccc4n23)cc1` gave Nrf2 ARE act 3.1%.
For C/C(=C\C(=O)c1ccc(Br)cc1)Nc1ccc(Cl)cc1 the results were BRCA1 expr up 2.82µM*, ELG1 DNA repair inconclusive, IL-2 act -0.5 and Nrf2 ARE act 4.3%.
Screening CCOc1ccc(C(=O)Nc2cccc(-c3ccc(N4CCOCC4)nn3)c2)cc1OCC returned BRCA1 expr up 11.2µM*, ELG1 DNA repair inconclusive, IL-2 act -0.2 and Nrf2 ARE act 6.8%.
`COc1ccc(NC(=O)CCCn2nc(C)c3sc4ccccc4c3c2=O)cc1` gave Nrf2 ARE act 0.3%.
Screening CC(C)(C)c1ccc(C(=O)N2CCC(C(=O)NCC3CCCO3)CC2)cc1 (stereo unspecified) returned BRCA1 expr up 8.91µM*, ELG1 DNA repair inconclusive, IL-2 act 1.0 and Nrf2 ARE act -0.3%.
`COc1ccccc1C(=O)Nc1ccc(N2CCN(S(C)(=O)=O)CC2)cc1` gave BRCA1 expr up 11.2µM*, ELG1 DNA repair inconclusive, IL-2 act -2.3 and Nrf2 ARE act -0.1%.
CCOC(=O)c1ccc2c(c1)N(Cc1ccc(F)cc1Cl)C(=O)c1ccccc1S2 was read as Nrf2 ARE act -0.3%.
For O=[N+]([O-])c1cccc(/C=N/N2CCN(c3ccccn3)CC2)c1 the results were BRCA1 expr up 8.91µM*, ELG1 DNA repair inconclusive, IL-2 act -0.5 and Nrf2 ARE act -0.5%.
COc1ccccc1CNC(=O)C1CCN(C2=NS(=O)(=O)C(c3ccc(C)c(C)c3)=C2C)CC1 was read as BRCA1 expr up -54.5% and Nrf2 ARE act -0.4%.
`CCCS(=O)(=O)N1CCN(CCN2C(=O)c3cccc4cccc(c34)C2=O)CC1` gave BRCA1 expr up 8.6%, ELG1 DNA repair inconclusive, IL-2 act 1.5 and Nrf2 ARE act -0.6%.
`CCOC(=O)Cn1c(=O)n(CC2CCCO2)c2nc(-c3ccc(CC)cc3)nc(C(N)=O)c21` (stereo unspecified) gave BRCA1 expr up 14.2% and Nrf2 ARE act 2.1%.
For O=c1/c(=C/c2ccc([N+](=O)[O-])cc2)sc2n1CCCN=2 the results were BRCA1 expr up 3.55µM*, ELG1 DNA repair inconclusive, IL-2 act -0.1 and Nrf2 ARE act inconclusive.
For COC(=O)c1ccc2c(c1)C(=O)/C(=C/c1ccc(C)cc1)O2 the results were BRCA1 expr up 89.4%, ELG1 DNA repair inconclusive, IL-2 act 0.3 and Nrf2 ARE act 2.3%.
O=C(/C=C/c1ccc2c(c1)OCO2)c1ccc[nH]1 was read as BRCA1 expr up 7.94µM*, ELG1 DNA repair inconclusive, IL-2 act -5.1 and Nrf2 ARE act inconclusive.
Screening CCOc1ccc(-c2csc(C3COc4ccccc4O3)n2)cc1 (stereo unspecified) returned BRCA1 expr up 10µM*, IL-2 act -1.9 and Nrf2 ARE act -0.4%.
Screening CCOC(=O)c1c(/N=C/N(C)C)sc(/C=N/Nc2ccccc2)c1-c1ccccc1Cl returned BRCA1 expr up -3.5%, ELG1 DNA repair 20.6µM*, IL-2 act -0.4 and Nrf2 ARE act 3.5%.
Cc1ccc(NC(=O)C2CCN(S(=O)(=O)c3cccc4nsnc34)CC2)cc1 was read as BRCA1 expr up -8.3% and Nrf2 ARE act 0.1%.
CCCCNC(=O)C1(C)CCN1C(=O)c1cc(C)n(C(C)(C)C)n1 (stereo unspecified) was read as BRCA1 expr up -0.8%, IL-2 act -0.3 and Nrf2 ARE act -0.6%.
Screening Cc1ccc(NC(=O)c2ccccc2)cc1 returned BRCA1 expr up 3.55µM*, ELG1 DNA repair inconclusive, IL-2 act -2.9 and Nrf2 ARE act -0.1%.
O=C(O)CCc1ccc(S(=O)(=O)Nc2cc(C(F)(F)F)ccc2N2CCCC2)cc1 was read as BRCA1 expr up -4.9%, ELG1 DNA repair 21.6%, IL-2 act 2.1 and Nrf2 ARE act -0.1%.
Screening CCc1ccc(C(=O)NNc2ccc(C)c(Cl)c2)cc1 returned BRCA1 expr up 13.2%, ELG1 DNA repair 18.3µM*, IL-2 act -3.9 and Nrf2 ARE act 4.9%.
For CCCc1nc2ccc(C)cn2c1Cc1ccc(C)cc1 the results were BRCA1 expr up 7.08µM*, IL-2 act 0.4 and Nrf2 ARE act 6.1%.
Screening Cc1nn(C(=O)c2ccc(Cl)cc2)c(C)c1S(=O)(=O)N1CCOCC1 returned BRCA1 expr up 4.2% and Nrf2 ARE act 0.2%.
CCCC(=O)N(c1ccc2oc(-c3ccccc3)c(C(=O)OCC)c2c1)S(=O)(=O)c1ccc(C)cc1 was read as Nrf2 ARE act 3.3%.
Screening O=C(Nc1nc(-c2cc(Cl)sc2Cl)cs1)c1ccccc1 returned BRCA1 expr up 17.0%, ELG1 DNA repair inconclusive, IL-2 act 1.3 and Nrf2 ARE act 10µM*.
Screening O=C(CSc1nc2ccccc2[nH]1)Nc1ccc2c(c1)OCCO2 returned BRCA1 expr up 10µM*, ELG1 DNA repair inconclusive, IL-2 act -0.6 and Nrf2 ARE act 5.6%.
N#Cc1c(N)n(CCNC(=O)c2ccc(Cl)cc2)c2nc3ccccc3nc12 was read as BRCA1 expr up -17.0%, ELG1 DNA repair inconclusive, IL-2 act 1.2 and Nrf2 ARE act -0.1%.
`O=C(CSc1ncc(-c2ccc(F)cc2)[nH]1)N1CCCCC1` gave BRCA1 expr up 11.2µM*, ELG1 DNA repair inconclusive, IL-2 act 3.7 and Nrf2 ARE act 0.5%.
For Clc1ccc(OCc2nnc(SCc3nc4ccccc4[nH]3)n2Cc2ccco2)cc1 the results were BRCA1 expr up -52.3%, ELG1 DNA repair 16.4µM*, IL-2 act -3.1 and Nrf2 ARE act 3.1%.
For Cc1ccc(Cl)cc1NC(=O)CN1C(=O)C(C)(C)c2cc(S(=O)(=O)N3CCCCC3)ccc21 the results were Nrf2 ARE act 8.2%.
For COc1ccccc1N1CCN(/N=C/C(Cl)=C/c2ccccc2)CC1 the results were BRCA1 expr up 3.98µM*, ELG1 DNA repair inconclusive, IL-2 act -2.9 and Nrf2 ARE act 7.3%.
Screening COc1ccc(N2CCN(Cc3nc4c(c(=O)[nH]c(=O)n4C)n3CCCc3ccccc3)CC2)cc1 returned BRCA1 expr up 15.3%, ELG1 DNA repair 8.91µM*, IL-2 act -0.8 and Nrf2 ARE act 0.1%.
For CC1CCCCN1C(=O)c1cccc(NC2=C(Cl)C(=O)N(Cc3ccccc3)C2=O)c1 (stereo unspecified) the results were BRCA1 expr up -43.3%, ELG1 DNA repair 10µM*, IL-2 act -0.7 and Nrf2 ARE act 18.4%.
Screening COc1ccc(OC)c(NC(=O)CSc2ncnc3c2cnn3-c2ccccc2Cl)c1 returned BRCA1 expr up -92.0%, ELG1 DNA repair 9.2µM*, IL-2 act -3.3 and Nrf2 ARE act 3.0%.
`Cc1nc(CS(=O)(=O)c2ccc(Cl)cc2)cc(Sc2ccc(Cl)cc2)n1` gave BRCA1 expr up -28.1%, ELG1 DNA repair 20.6µM*, IL-2 act -0.1 and Nrf2 ARE act -0.3%.
For CCOC(=O)c1cccc(NC(=O)c2cnc(N3CCCCC3)c3ccccc23)c1 the results were Nrf2 ARE act -0.2%.
